Pol III holo inh = qHTS Assay for Inhibitors of DNA Polymerase III Holoenzyme System; AID 603, 2007; reconstituted DNA polymerase III holoenzyme replication, biochemical; Potency, µM (doses to about 57.1 µM), for inactives: at the top dose activity change, negative = inhibition; hit rate 0.25% among 71,000
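Reconstituted *E. coli* holoenzyme (0.35 nM Pol III, 1 nM beta, 154 nM SSB, 2 nM primase) was preincubated with compound for 15 min at RT. Synthesis on 1.4 nM ssM13Gori ran 35 min, then was stopped with PicoGreen/EDTA and read as dsDNA fluorescence.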
ERK AVP inh = qHTS Assay for Inhibitors of the ERK Signaling Pathway using a Homogeneous Screening Assay. HEK293-V1b, vasopressin-stimulated pERK AlphaScreen. Potency, µM (series often up to 57.5 µM), inactives show at the highest dose activity, negative = inhibition, most hits filed as inhibitors. hit rate 0.99% among 72,000; further: nearly all actives have a fitted effect of over 55% in size
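Phosphorylated ERK1/2 detected via AlphaScreen bead proximity in lysates of V1b-expressing HEK293 cells given 25 nM vasopressin for 5 min after 30 min compound exposure (37 °C). AC50 from Hill equation; basal DMSO 0%, vasopressin 100%.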
Luciferase inh = qHTS Assay for Inhibitors of Firefly Luciferase | purified firefly luciferase, luminescence, 8 min | Potency, µM (titrated, usually from 57.1 µM), without a hit: top-dose activity change, negative = inhibition, hits mostly inhibitors | Luciferin 4-monooxygenase (Photinus pyralis), P08659 | hit rate 2.2% among 72,000 | AID 411, 2009; further: nearly all actives have a fitted effect of over 40% in size
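Titration-based qHTS; buffer 50 mM imidazole pH 7.2, 50 mM KCl, 7 mM MgCl2, 10 uM ATP, 0.01% Tween 20, 0.05% BSA; luciferase/luciferin detector mix added after compound; 8 min, ambient; luminescence.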
Tau fil binding = qHTS Assay for Tau Filament Binding; recombinant tau filaments, thioflavin S fluorescence, 15 h; filaments grown with octadecylsulfate alongside compound; Potency, µM (doses to about 57.1 µM), for the others: top-dose activity change, negative = inhibition; hit rate 2% among 71,000; AID 596, 2007;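 further: actives lower thioflavin S fluorescence by blocking filaments or displacing dye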
Target sequence (P10636 whole entry, looked up): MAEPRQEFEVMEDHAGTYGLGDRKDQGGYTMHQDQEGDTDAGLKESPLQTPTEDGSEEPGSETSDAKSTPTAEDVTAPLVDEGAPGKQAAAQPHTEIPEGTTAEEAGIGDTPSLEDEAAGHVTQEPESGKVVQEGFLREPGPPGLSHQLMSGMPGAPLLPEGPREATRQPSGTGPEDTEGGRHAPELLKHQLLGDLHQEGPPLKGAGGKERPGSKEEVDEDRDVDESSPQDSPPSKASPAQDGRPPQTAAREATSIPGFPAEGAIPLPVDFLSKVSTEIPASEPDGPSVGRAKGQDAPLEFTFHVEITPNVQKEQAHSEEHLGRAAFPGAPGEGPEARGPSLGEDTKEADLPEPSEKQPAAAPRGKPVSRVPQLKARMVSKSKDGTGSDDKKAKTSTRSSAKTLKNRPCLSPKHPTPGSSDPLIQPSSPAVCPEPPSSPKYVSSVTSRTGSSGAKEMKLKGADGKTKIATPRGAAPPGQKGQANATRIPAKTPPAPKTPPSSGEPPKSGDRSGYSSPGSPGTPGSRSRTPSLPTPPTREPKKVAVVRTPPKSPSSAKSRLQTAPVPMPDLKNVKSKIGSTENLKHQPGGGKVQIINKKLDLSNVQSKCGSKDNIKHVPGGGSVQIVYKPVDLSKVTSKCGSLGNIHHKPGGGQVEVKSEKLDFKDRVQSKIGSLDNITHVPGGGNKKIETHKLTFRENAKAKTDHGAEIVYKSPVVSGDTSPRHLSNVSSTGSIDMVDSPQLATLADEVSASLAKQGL
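Assay mix: 1 uM His-tagged tau, 30 uM sodium octadecylsulfate, thioflavine S dye in HEPES/NaCl/DTT buffer. Compound is added prior to the inducer. Fluorescence after 15 h at 37 C.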
15-hLO inh = qHTS Assay for Inhibitors of 15-hLO (15-human lipoxygenase); Polyunsaturated fatty acid lipoxygenase ALOX15 (Homo sapiens), P16050; purified 15hLO-1, xylenol orange hydroperoxide absorbance; Potency, µM (top dose mostly 57.1 µM), for inactives: top-dose activity change, negative = inhibition, actives largely listed as inhibitors; hit rate 1.4% among 74,000; AID 887, 2007; further: nearly all actives have a fitted effect of over 55% in size
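Hydroperoxide formed from arachidonic acid (50 uM) by purified human 15hLO-1 (40 nM) oxidizes ferrous iron, and the ferric-xylenol orange complex is read at 573 versus 405 nm. Compounds were preincubated 15 min; reaction ran 6 min at room temperature.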
Bst PK mod = Pyruvate Kinase | purified pyruvate kinase, luminescence ATP production; ribose 5-phosphate activator present at AC10 | Potency, µM | hit rate 1.2% among 51,000 | AID 361, 2006; in the data active means potency below about 11 µM; inconclusive means mostly about 12 µM to 25 µM;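 the screen sought inhibitors and activators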;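 further: scaled between full activation by ribose 5 phosphate and full inhibition by luteolin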
* marks the source's active call; other numbers are inactive results; i = inactive; ? = inconclusive; . = no result given; ! = a repeat was not active; [ ] = dose if it differs, or a comment. Only some compounds are listed: those with a hit (about 6% of all), similar ones and a draw of the others. Unless noted, the call rests on the fitted dose curve; in most records, active means well fitted curve in the direction sought with a large enough effect; inconclusive means small, poorly fitted or top-dose-only effect, or another doubt; inactive means no such curve, though single readings can be large; an effect the other way counts as inactive or inconclusive. Unless noted, on the % scale 0 is the no-effect control and ±100 the full control effect; potency means the concentration at half of the fitted maximal effect.

SMILES	Pol III holo inh	ERK AVP inh	Luciferase inh	Tau fil binding	15-hLO inh	Bst PK mod
CCc1ccc(CCN2CCCCC2)nc1	-3%[11.4 µM]	2%[11.5 µM]	-2%[11.4 µM]	5%[11.4 µM]	6%[11.4 µM]	.
O=C(NC(=O)c1c(F)cccc1F)Nc1cc(Cl)c(OC(F)(F)C(F)C(F)(F)F)cc1Cl (configuration not stated)	.	-4%	.	.	16µM*	.
COC(=O)[C@@H]1C[C@@H]1[C@@H](NP(=O)(c1ccccc1)c1ccccc1)c1ccccc1	14%	.	.	7%	.	.
COC(=O)[C@H](N)CCCN=C(N)N[N+](=O)[O-]	-5%	0%	0%	-7%	14%	.
O=c1cc(-c2ccc(O)c(O)c2)oc2cc(O)cc(O)c12	?	-9%	1%[11.4 µM]	?	2.5µM*	.
COc1ccc(OC)c(C(O)C(C)N)c1 (configuration not stated)	.	30%	1%[25.5 µM]	.	0%	>26
CC(=O)OCC1=C(C(=O)[O-])N2C(=O)[C@@H](NC(=O)CCC[C@@H](N)C(=O)[O-])[C@@H]2SC1.[Zn+2]	?	11%	4%	-11%	25µM*	.
CC(=NCc1ccco1)c1c(O)n(C)c(=O)n(C)c1=O	4%	-8%	1%	6%	3%	>57
CO[C@H]1[C@H](O)[C@H](O[C@@H]2[C@H](Oc3cccc4c(O)c5c(=O)oc6ccc(C)c7c(=O)oc(c34)c5c67)O[C@@H](C)[C@H](O)[C@H]2O)O[C@@H](C)[C@@H]1O	3.2µM*	0%[11.5 µM]	1%[11.4 µM]	28%[11.4 µM]	7%[11.4 µM]	.
O=C1C[C@H]2OCCC=C3CN4CC[C@@]56c7ccccc7N1[C@@H]5[C@H]2[C@H]3C[C@@H]46	-6%	.	2%[11.4 µM]	-28%	.	.
c1ccc(Nc2ccc3ccccc3c2)cc1	-2%	27%	.	-17%	-8%	.
CN[C@H]1[C@H]2[C@H]3CCN2C[C@@H]1O3	-4%	.	1%[11.4 µM]	?	.	.
CN(C)c1ccc(N=Nc2ccccc2)cc1	1%	?	.	16µM*	-2%	.
O=C(O)[C@H]1[C@H](C(=O)O)[C@H]2CC[C@@H]1O2	-2%	10%	2%	-6%	7%	.
Nc1ccc(-c2ccc(N)c(O)c2)cc1O	-4%	-22%	.	5µM*	?	.
OC[C@H]1CCCN2CCCC[C@@H]12	-4%	.	-1%[11.4 µM]	?	.	.
Cn1cc(CCC(=O)N2CCC3(CC2)OCCO3)c2ccccc21	-7%	-1%	0%	-5%	-1%	>57
c1ccc2ncccc2c1	0%	-3%	.	-5%	8%	.
O=C(CCCN1CCC2(CC1)C(=O)N(CCc1ccc(N=C=S)cc1)CN2c1ccccc1)c1ccc(F)cc1	5%	.	2%	374%	.	.
CNc1ccc2oc(C[C@@H]3O[C@@]4(CC[C@H]3C)O[C@@H]([C@@H](C)C(=O)c3ccc[nH]3)[C@@H](C)C[C@H]4C)nc2c1C(=O)O	-5%	.	-2%	-16%	.	.
CCn1c(N)c(C(=O)NC)sc1=S	-1%	-1%	-2%	-6%	4µM*	>57
C[C@@H](O)CN(CCN(C[C@@H](C)O)C[C@@H](C)O)C[C@@H](C)O.O=[N+]([O-])O.[Cu]	6%[11.4 µM]	-14%[11.5 µM]	4%[11.4 µM]	?	4µM*	.
C[C@@H]1[C@@H](C)N1C[C@H](O)Cn1ccnc1[N+](=O)[O-] (some centres not stated)	0%[11.4 µM]	-20%[11.5 µM]	0%[11.4 µM]	4%[11.4 µM]	1%[11.4 µM]	.
CN(C)c1ccc(N=O)cc1	-4%	?	.	-1%	-10%	.
C#CCN1C(C)=C(C(=O)CCO)[C@@H](c2cccc(-n3oo3)c2)C(C(=O)OC)=C1C	-4%	?	3%	40µM*	-13%[25.6 µM]	.
SMILES	Pol III holo inh	ERK AVP inh	Luciferase inh	Tau fil binding	15-hLO inh	Bst PK mod
O=c1cccc2n1C[C@H]1C[C@@H]2CN(CCO)C1	0%	.	1%[11.4 µM]	13%	.	.
Nc1ccccc1C(=O)OCCOc1ccccc1	-4%	18%	13µM*	-17%	-2%	?
CC(=O)O.CC(=O)O.[Cd]	.	1%	.	.	16µM*	.
O=C1C2CC=CCC2C(=O)N1SC(Cl)(Cl)Cl (configuration not stated)	40µM*!	16µM*	.	4%	?	.
C[C@@H]1CC[C@@]2(OC1)O[C@H]1[C@@H](O)[C@H]3[C@@H]4CC[C@H]5C[C@@H](O[C@@H]6O[C@H](CO)[C@H](O[C@@H]7O[C@H](CO)[C@@H](O)[C@H](O[C@@H]8OC[C@@H](O)[C@H](O)[C@H]8O)[C@H]7O[C@@H]7O[C@H](CO)[C@@H](O)[C@H](O[C@@H]8O[C@H](CO)[C@@H](O)[C@H](O)[C@H]8O)[C@H]7O)[C@H](O)[C@H]6O)[C@H](O)C[C@]5(C)[C@H]4CC[C@]3(C)[C@H]1[C@@H]2C	8%	32µM*	.	78%	2%	.
C=C1CC[C@H](O)C/C1=C/C=C1\CCC[C@]2(C)[C@@H]([C@H](C)CCCC(C)C)CC[C@@H]12	-3%	13%	.	?	16µM*	.
[O-]/[N+](=C/c1cccnc1)c1ccc(Br)cc1	-5%[11.4 µM]	?	10µM*	-12%[11.4 µM]	-16%[11.4 µM]	.
CC1CCCCN1CC(=O)c1ccc2cc[nH]c2c1 (configuration not stated)	-1%	.	-9%	25µM*	-21%	.
NC(=NCCC[C@@H](N)C(=O)O)N[N+](=O)[O-]	-7%	.	-9%	1%	.	.
COc1ccc(C2=NCC(=O)N(CC(=O)NCc3ccco3)c3sc4c(c32)CCCC4)cc1	4%	-8%	-1%	20%	?	>57
O=c1ccc2cc(O[C@@H]3O[C@@H](CO)[C@@H](O)[C@@H](O)[C@H]3O)c(O)cc2o1	-8%	.	0%[11.4 µM]	?	.	.
O=C1C=C2C(=CCOC2O)O1 (configuration not stated)	.	32µM*	.	.	0%	.
O=S(=O)(NCCO)c1cc[c]([Sb](=[O])([OH])[OH])cc1	-8%[11.4 µM]	1%[11.5 µM]	-1%[11.4 µM]	-3%[11.4 µM]	16%[11.4 µM]	.
C=C1C/C(=C\C)C(=O)O[C@@H]2CCN3CC=C(COC(=O)[C@]1(C)O)[C@H]23	-6%	.	2%[11.4 µM]	?	.	.
